From PubChem BioAssay (NCATS)
Records with an inconclusive call do not appear. Where a call stands in place of a potency, no number is given. Calls of active or inactive are those of the source. Unless noted, the call rests on the fitted dose curve; in most records, active means well fitted curve in the direction sought with a large enough effect; inconclusive means small, poorly fitted or top-dose-only effect, or another doubt; inactive means no such curve, though single readings can be large; an effect the other way counts as inactive or inconclusive.

Columns and labels:
[1] = S16 Schwann cell viability assay (CellTiter-Glo assay) (AID 624031); conditions: S16 rat Schwann cells viability, 24 h; series mostly up to 25.7 µM;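 further: cellular ATP luminescence as a viability measure; nearly all actives have a fitted effect of over 70% in size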
How it was run: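 CellTiter-Glo ATP luminescence counter-screen in untransfected S16 rat Schwann cells, 24h compound exposure at 37 degree Celsius after overnight seeding (500-750 cells/well); response scaled between cell-free wells and DMSO (0% activity), curves classed by r2 and magnitude.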

[2] = system: AA1029; assay: qHTS profiling for inhibitors of Plasmodium falciparum proliferation (AID 504749); further: nearly all actives have a fitted effect of over 60% in size; further: potency means the concentration at half of the fitted maximal effect; conditions: P. falciparum in erythrocytes, SYBR Green DNA, 72 h; series mostly up to 12.8 µM
How it was run: (§1)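 P. falciparum-infected erythrocytes (0.3% parasitemia, 2.5% hematocrit final) were exposed to compounds for 72 h at 37 C in 5% CO2, then lysed with SYBR Green buffer overnight at room temperature; parasite DNA fluorescence was normalized to artemisinin and DMSO controls.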

[3] = system: CP194; assay: as above; conditions: P. falciparum in erythrocytes, SYBR Green DNA, 72 h; series mostly up to 12.8 µM
How it was run: as §1

[4] = system: CP201; assay: as above; conditions: P. falciparum in erythrocytes, SYBR Green DNA, 72 h; series mostly up to 12.8 µM
How it was run: as §1

[5] = system: CP247; assay: as above; conditions: P. falciparum in erythrocytes, SYBR Green DNA, 72 h; series mostly up to 12.8 µM
How it was run: as §1

[6] = system: CP250; assay: as above; conditions: P. falciparum in erythrocytes, SYBR Green DNA, 72 h; series mostly up to 12.8 µM
How it was run: as §1

[7] = system: CP256; assay: as above; conditions: P. falciparum in erythrocytes, SYBR Green DNA, 72 h; series mostly up to 12.8 µM
How it was run: as §1

[8] = system: CP265; assay: as above; conditions: P. falciparum in erythrocytes, SYBR Green DNA, 72 h; series mostly up to 12.8 µM
How it was run: as §1

[9] = system: CP286; assay: as above; conditions: P. falciparum in erythrocytes, SYBR Green DNA, 72 h; series mostly up to 12.8 µM
How it was run: as §1

[10] = system: CP335; assay: as above; conditions: P. falciparum in erythrocytes, SYBR Green DNA, 72 h; series mostly up to 12.8 µM
How it was run: as §1

[11] = system: DFO2036; assay: as above; conditions: P. falciparum in erythrocytes, SYBR Green DNA, 72 h; series mostly up to 12.8 µM
How it was run: as §1

[12] = system: DIV14; assay: as above; conditions: P. falciparum in erythrocytes, SYBR Green DNA, 72 h; series mostly up to 12.8 µM
How it was run: as §1

[13] = system: DIV17; assay: as above; conditions: P. falciparum in erythrocytes, SYBR Green DNA, 72 h; series mostly up to 12.8 µM
How it was run: as §1

[14] = system: DIV30; assay: as above; conditions: P. falciparum in erythrocytes, SYBR Green DNA, 72 h; series mostly up to 12.8 µM
How it was run: as §1

[15] = system: Dd2; assay: as above; conditions: P. falciparum in erythrocytes, SYBR Green DNA, 72 h; series mostly up to 12.8 µM
How it was run: as §1

[16] = system: P93_24; assay: as above; conditions: P. falciparum in erythrocytes, SYBR Green DNA, 72 h; series mostly up to 12.8 µM
How it was run: as §1

[17] = system: PC15; assay: as above; conditions: P. falciparum in erythrocytes, SYBR Green DNA, 72 h; series mostly up to 12.8 µM
How it was run: as §1

[18] = system: TAB109; assay: as above; conditions: P. falciparum in erythrocytes, SYBR Green DNA, 72 h; series mostly up to 12.8 µM
How it was run: as §1

[19] = system: TAB165; assay: as above; conditions: P. falciparum in erythrocytes, SYBR Green DNA, 72 h; series mostly up to 12.8 µM
How it was run: as §1

[20] = S16 Schwann cell PMP22 intronic element beta-lactamase assay (AID 624044; calls by dose curve; further: nearly all actives have a fitted effect of over 15% in size); conditions: S16 rat Schwann cells, PMP22 element beta-lactamase FRET, 24 h; series mostly up to 17.1 µM
How it was run: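 Rat S16 Schwann cells with beta-Lac driven by a PMP22 intronic element, compound-treated 24 h at 37 °C. LiveBLAzer FRET B/G read: 460 nm normalized to potassium clavulanate vs DMSO; 535 nm FRET as viability; concentration-effect curves classified.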

Row | SMILES | outcome [1] | Potency [2] | Potency [3] | Potency [4] | Potency [5] | Potency [6] | Potency [7] | Potency [8] | Potency [9] | Potency [10] | Potency [11] | Potency [12] | Potency [13] | Potency [14] | Potency [15] | Potency [16] | Potency [17] | Potency [18] | Potency [19] | Potency [20]
1 | C/C1=C2N=C(/C=C3N=C(/C(C)=C4\[N-]C(C)(C5N=C1C(C)(CCC(=O)NCC(C)OP(=O)([O-])O[C@H]1C(O)C(n6cnc7cc(C)c(C)cc76)O[C@@H]1CO)C5CC(N)=O)C(C)(CC(N)=O)C4CCC(N)=O)C(C)(CC(N)=O)C\3CCC(N)=O)C(C)(C)C/2CCC(N)=O.[CH2-]C1OC(n2cnc3c(N)ncnc32)C(O)C1O.[Co] (some centres undefined) | inactive | inactive | inactive | inactive | inactive | inactive | inactive | inactive | inactive | inactive | inactive | inactive | inactive | inactive | inactive | inactive | inactive | inactive | inactive | 
2 | NC(C(=O)O)[C@@H]1CC(Cl)=NO1 (some centres undefined) |  | 1 µM (active) | 3.38 µM (active) | 3.01 µM (active) | 3.16 µM (active) | 2.82 µM (active) | 2.82 µM (active) | 3.16 µM (active) | 0.794 µM (active) | 1.2 µM (active) | 2 µM (active) | 2.39 µM (active) | 3.38 µM (active) | 3.38 µM (active) | 0.708 µM (active) | 1 µM (active) | 3.16 µM (active) | 1 µM (active) | 1 µM (active) | 
3 | NCC1CCC(N)C(O[C@@H]2C(O)[C@H](O[C@H]3OC(CO)C(O)C(N)C3O)[C@@H](N)C[C@H]2N)O1 (some centres undefined) | inactive | inactive | inactive | inactive | inactive | inactive | inactive | inactive | inactive | inactive | inactive | inactive | inactive | inactive | inactive | inactive | inactive | inactive | inactive | 
4 | CC1(C)SC2C(N3C(=O)C(c4ccccc4)NC3(C)C)C(=O)N2C1C(=O)O (centres undefined) | inactive | inactive | inactive | inactive | inactive | inactive | inactive | inactive | inactive | inactive | inactive | inactive | inactive | inactive | inactive | inactive | inactive | inactive | inactive | inactive
5 | C[C@]12CCC(=O)C=C1CCC1C2C(=O)C[C@]2(C)C1CC[C@]2(O)C(=O)CO (some centres undefined) | inactive | inactive | inactive | inactive | inactive | inactive | inactive | inactive | inactive | inactive | inactive |  | inactive | inactive | inactive | inactive | inactive | inactive | inactive | inactive
6 | C[C@]12C=CC(=O)C=C1CCC1C2C(O)C[C@]2(C)C1CC[C@]2(O)C(=O)CO (some centres undefined) | inactive | inactive | inactive | inactive | inactive | inactive | inactive | inactive | inactive | inactive | inactive | inactive | inactive | inactive | inactive | inactive | inactive | inactive | inactive | inactive
7 | CC(C)=CCC[C@](C)(O)C1CC=C(C)CC1 (some centres undefined) | inactive | inactive | inactive | inactive | inactive | inactive | inactive | inactive | inactive | inactive | inactive | inactive | inactive | inactive | inactive | inactive | inactive | inactive | inactive | inactive
8 | CC1CCC(C(C)C)C(=O)C1 (centres undefined) | inactive | inactive | inactive | inactive | inactive | inactive | inactive | inactive | inactive | inactive | inactive | inactive | inactive | inactive | inactive | inactive | inactive | inactive | inactive | 
9 | CC[C@@]12CCCN3CCc4c(n(c5ccccc45)[C@](O)(C(=O)OC)C1)C32 (some centres undefined) | inactive | inactive | inactive | inactive | inactive | inactive | inactive | inactive | inactive | inactive | inactive | inactive |  | inactive |  | inactive | inactive | inactive | inactive | 
10 | CC(C)C1CCC(C(=O)NC(Cc2ccccc2)C(=O)O)CC1 (centres undefined) | inactive | inactive | inactive | inactive | inactive |  | inactive | inactive | inactive | inactive | inactive | inactive | inactive | inactive | inactive | inactive | inactive | inactive | inactive | inactive
11 | CC1C2CCC3C4CC=C5CC(N(C)C)CC[C@@]5(C)C4CC[C@@]32CN1C (some centres undefined) | inactive | inactive | inactive | inactive | inactive | inactive | inactive | inactive | inactive | inactive | inactive | inactive | inactive | inactive | inactive | inactive | inactive |  | inactive | inactive
12 | CC(=O)O[C@@]1(C(C)=O)CCC2C3CC(C)C4=CC(=O)CC[C@@]4(C)C3CC[C@]21C (some centres undefined) |  |  | inactive | inactive |  |  |  |  | inactive |  |  | inactive | inactive | inactive |  |  |  |  |  | inactive
13 | COc1ccc2cc1Oc1ccc(cc1)CC1c3c(cc4c(c3Oc3cc5c(cc3OC)CCN(C)C5C2)OCO4)CCN1C (centres undefined) |  | 3.55 µM (active) | 13.5 µM (active) |  | 5.62 µM (active) |  | 10 µM (active) | 8.91 µM (active) | 3.98 µM (active) | 6.01 µM (active) | 7.94 µM (active) | 5.36 µM (active) | 7.57 µM (active) |  | 2.24 µM (active) | 6.31 µM (active) |  | 7.08 µM (active) | 3.98 µM (active) | inactive
14 | N[C@@H]1C(O)OC(CO)C(O)C1O (some centres undefined) | inactive | inactive | inactive | inactive | inactive | inactive | inactive | inactive | inactive | inactive | inactive |  | inactive | inactive | inactive | inactive | inactive | inactive | inactive | inactive
15 | CC(=O)[C@]1(O)CCC2C3C=C(Cl)C4=CC(=O)C5CC5[C@@]4(C)C3CC[C@]21C (some centres undefined) | inactive | inactive | inactive | inactive |  | inactive | inactive | inactive | inactive | inactive | inactive | inactive | inactive | inactive | inactive | inactive | inactive | inactive | inactive | inactive
